High-throughput results as filed in PubChem.
In the library only some 2.8% were active in any assay of this set; here they are far more common.
SENP7 block: SENP7 protease inhibition | 330,000 compounds, 1.5% hits | inhibition, % at 5 µM | Q9BQF6 | recombinant SENP7, Z-RLRGG-aminoluciferin luminescence, 40 min;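 active = inhibition above about 50% at the single test dose, limit read from the data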;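 note: plate controls were DMSO with enzyme for no effect and no enzyme buffer wells for full effect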
SENP8 block-1: inhibitors of human SENP8 protease; recombinant SENP8, Nedd8 substrate fluorescence; 360,000 compounds, 0.64% hits; Q96LD8; inhibition, % at 20 µM; AID 602440; in the data active = inhibition mostly above about 40%, no sharp cut-off; inactive = mostly below about 27%
SENP6 inh: inhibitors of human SENP6 protease | AID 2599 | inhibition, % at 10 µM | 330,000 compounds, 1.8% hits | Q9GZR1 | Recombinant SENP6 catalytic domain, aminoluciferin luminescence;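 active = inhibition above about 50% at the single tested dose, limit read from the data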;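 note: plate controls were DMSO wells with enzyme for no effect and DMSO wells lacking enzyme for full effect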
Target sequence (Q9GZR1 628-1112 limits assumed): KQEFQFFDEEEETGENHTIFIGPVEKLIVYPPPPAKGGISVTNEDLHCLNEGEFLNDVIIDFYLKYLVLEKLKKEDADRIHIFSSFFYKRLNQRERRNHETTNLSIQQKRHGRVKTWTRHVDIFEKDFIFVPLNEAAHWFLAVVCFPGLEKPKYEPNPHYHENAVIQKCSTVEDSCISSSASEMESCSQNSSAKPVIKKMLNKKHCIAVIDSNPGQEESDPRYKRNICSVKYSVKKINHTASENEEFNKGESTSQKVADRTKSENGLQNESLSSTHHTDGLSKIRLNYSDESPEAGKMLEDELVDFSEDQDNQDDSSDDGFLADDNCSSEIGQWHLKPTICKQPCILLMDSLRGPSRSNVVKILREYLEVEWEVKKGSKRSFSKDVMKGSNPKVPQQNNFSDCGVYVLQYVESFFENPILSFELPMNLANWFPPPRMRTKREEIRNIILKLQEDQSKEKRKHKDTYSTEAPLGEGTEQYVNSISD
SENP8 block-2: blocks the human protease SENP8 | purified SENP8, Z-RLRGG-aminoluciferin cleavage, luminescence | inhibition, % at 10 µM | 330,000 compounds, 1.2% hits; in the data active = inhibition above about 50%
HSP90 refold inh: blocks HSP90-mediated luciferase refolding in reticulocyte lysate. Rabbit reticulocyte lysate, luciferase refolding luminescence, 3 h. AID 1789. 290,000 compounds, 0.91% hits. inhibition, % at 5.6 µM;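 active = inhibition above the screen-wide mean plus 3 SD, computed separately per campaign, cut at about 16% in these data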;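 note: 0% = DMSO wells and 100% = 60 µM geldanamycin wells; inhibitors lower the luminescence because luciferase stays unfolded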
SENP8 conf: human SENP8 inhibition, confirmed; shares compounds with SENP7 block; Recombinant SENP8, Z-RLRGG-aminoluciferin luminescence, 60 min; inhibition, % at 12.5 µM; 6,200 compounds, 40% hits;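 active = mean inhibition across replicates above about 50%, limit read from the data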
SENP6 conf: human SENP6 inhibition, confirmed; shares compounds with SENP7 block; recombinant SENP6, Z-RLRGG-aminoluciferin luminescence; inhibition, % at 12.5 µM; 6,200 compounds, 58% hits; AID 488915
SENP7 conf: confirmation of human SENP7 protease inhibitors; shares compounds with SENP7 block; recombinant SENP7, Z-RLRGG-aminoluciferin luminescence, 40 min; inhibition, % at 12.5 µM; 6,200 compounds, 69% hits
Casp3 select: inhibits human caspase-3 in SENP selectivity test. AID 488918. 6,200 compounds, 60% hits. shares compounds with SENP7 block. purified caspase-3, Z-DEVD-aminoluciferin luminescence, 60 min. inhibition, % at 12.5 µM;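 active = mean inhibition above about 50%, limit read from the data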;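 note: plate controls were enzyme with DMSO for no effect and wells without caspase-3 for full effect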
SENP luc ctr: counter-screen for SENP inhibitors: luminescence interference; AID 488919; Pre-incubated SENP8/Z-RLRGG-aminoluciferin, luciferase luminescence interference; shares compounds with SENP7 block; 6,200 compounds, 39% hits; inhibition, % at 12.5 µM;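 active = mean inhibition above about 50% when retested at one dose, limit read from the data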;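 note: plate controls were DMSO wells with completed reaction for no effect and substrate without enzyme for full effect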
An asterisk follows results filed as active.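 Rule for the calls, unless noted: active = mean inhibition above about 50% in the one-dose retest (limit read from the data); inactive = the rest.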

How did O=C(NNC(=O)C12CC3CC(CC(Cl)(C3)C1)C2)c1ccncc1 do in these assays?
SENP7 block: -2; SENP8 block-1: 9; SENP6 inh: 5; SENP8 block-2: 6

How did COC(=O)c1cc(COc2ccc3c4c(c(=O)oc3c2)CCCC4)c(C)o1 do in these assays?
SENP7 block: 6; SENP8 block-1: -287; SENP6 inh: 5; SENP8 block-2: 0; HSP90 refold inh: 2

What do the screens show for `O=C(OC(C(=O)NC1CCCC1)c1cccnc1)C1=Cc2ccccc2OC1` (stereo unspecified)?
SENP7 block: 0; SENP8 block-1: -98; SENP6 inh: -3; SENP8 block-2: -7; HSP90 refold inh: -4

Results for O=C(COC(=O)[C@@H]1CCCN1S(=O)(=O)c1ccccc1F)c1ccccc1 ?
SENP7 block: -2; SENP8 block-1: 4; SENP6 inh: 0; SENP8 block-2: -3; HSP90 refold inh: 2

Results for CC(C)(C)OC(=O)N(Cc1ccccc1)Cc1ccccc1OCc1cccc(NC(=O)C2CC2)c1 ?
SENP8 block-1: 10

What do the screens show for `COC(=O)C1=CN(c2ccc(N3CCOCC3)cc2)C(N)=C(C#N)C1c1cccc(F)c1` (stereo unspecified)?
SENP8 block-1: -68

How did Cc1oc2ccc(OCc3ccc(Br)cc3)cc2c1C(=O)O do in these assays?
SENP7 block: -4; SENP8 block-1: 11; SENP6 inh: 68*; SENP8 block-2: 10; HSP90 refold inh: -1; SENP8 conf: 36; SENP6 conf: 80*; SENP7 conf: 63*; Casp3 select: 56*; SENP luc ctr: 27

What do the screens show for `Cc1cc(C)cc(-n2nnc3ccccc3c2=O)c1`?
SENP8 block-1: -41

Results for Cc1ccccc1OCC(O)Cn1c(=N)n(Cc2ccccc2)c2ccccc21 (stereo unspecified) ?
SENP7 block: 51*; SENP8 block-1: 20; SENP6 inh: -18; SENP8 block-2: -5; HSP90 refold inh: 3; SENP8 conf: -30; SENP6 conf: -20; SENP7 conf: -10; Casp3 select: -11; SENP luc ctr: -16

What do the screens show for `O=[N+]([O-])c1ccccc1N/N=C/c1ccccc1`?
SENP7 block: 95*; SENP8 block-1: 20; SENP6 inh: 63*; SENP8 block-2: 61*; HSP90 refold inh: -2; SENP8 conf: 22; SENP6 conf: 21; SENP7 conf: 11; Casp3 select: 26; SENP luc ctr: -3

Results for O=C(CSc1ccccn1)N/N=C/c1cc([N+](=O)[O-])ccc1O ?
SENP7 block: 15; SENP8 block-1: 27*; SENP6 inh: 52*; SENP8 block-2: 6; HSP90 refold inh: 1; SENP8 conf: 33; SENP6 conf: 26; SENP7 conf: 65*; Casp3 select: 58*; SENP luc ctr: 36

Results for CCCCN1CC2=C(C1=O)C(c1ccc(O)cc1)NC(=O)N2C (stereo unspecified) ?
SENP7 block: 3; SENP8 block-1: 4; SENP6 inh: 7; SENP8 block-2: -2; HSP90 refold inh: 1

What do the screens show for `Cc1ccc(NC(=O)C[n+]2ccn(C3=C([O-])c4ccccc4C3=O)c2)cc1`?
SENP7 block: 8; SENP8 block-1: 33; SENP6 inh: -1; SENP8 block-2: 4; HSP90 refold inh: 1

How did COc1cc(/C=C/c2ccc3cccc(O)c3n2)ccc1O do in these assays?
SENP7 block: 51*; SENP8 block-1: -282; SENP6 inh: 80*; SENP8 block-2: 60*; HSP90 refold inh: 1; SENP8 conf: 71*; SENP6 conf: 75*; SENP7 conf: 92*; Casp3 select: 43; SENP luc ctr: 82*

Results for CSc1ccc(/C=C/c2ccc3cccc(O)c3n2)cc1 ?
SENP7 block: 36; SENP8 block-1: -282; SENP6 inh: 66*; SENP8 block-2: 42; HSP90 refold inh: 9; SENP8 conf: 65*; SENP6 conf: 90*; SENP7 conf: 100*; Casp3 select: 91*; SENP luc ctr: 53*

Results for CC1CCCN(c2ncnc3c2cnn3-c2ccc(Cl)cc2)C1 (stereo unspecified) ?
SENP7 block: 95*; SENP8 block-1: -10; SENP6 inh: 94*; SENP8 block-2: 94*; SENP8 conf: 90*; SENP6 conf: 94*; SENP7 conf: 98*; Casp3 select: 92*; SENP luc ctr: 29

What do the screens show for `Cc1ccccc1C(=O)O/N=C(\N)c1ccncc1`?
SENP7 block: 65*; SENP8 block-1: 5; SENP6 inh: 62*; SENP8 block-2: 30; HSP90 refold inh: -1; SENP8 conf: 42; SENP6 conf: 41; SENP7 conf: 79*; Casp3 select: 81*; SENP luc ctr: 55*

Results for Cc1cc(C(=O)OCC(=O)N2CCC(c3ccccc3)=N2)ccc1[N+](=O)[O-] ?
SENP7 block: -3; SENP8 block-1: 21; SENP6 inh: -8; SENP8 block-2: -13

How did C/C(=N/NC(=O)c1ccccc1O)c1ccc(N2C(=O)C3CCCCC3C2=O)cc1 (stereo unspecified) do in these assays?
SENP7 block: 22; SENP8 block-1: -56; SENP6 inh: 62*; SENP8 block-2: -6; HSP90 refold inh: 3; SENP8 conf: -3; SENP6 conf: -2; SENP7 conf: -8; Casp3 select: -3; SENP luc ctr: -4

How did Cc1cccc(/C(N)=N/OC(=O)c2cccs2)c1 do in these assays?
SENP7 block: 97*; SENP8 block-1: 22; SENP6 inh: 88*; SENP8 block-2: 91*; HSP90 refold inh: -4; SENP8 conf: 95*; SENP6 conf: 96*; SENP7 conf: 101*; Casp3 select: 97*; SENP luc ctr: 96*

Results for O=C(O)c1ccccc1N=Nc1c(O)[nH]c2ccc([N+](=O)[O-])cc12 ?
SENP7 block: 94*; SENP8 block-1: 29; SENP6 inh: 99*; SENP8 block-2: 95*; HSP90 refold inh: -1; SENP8 conf: 98*; SENP6 conf: 98*; SENP7 conf: 101*; Casp3 select: 94*; SENP luc ctr: 37
